The record followed here is PubChem BioAssay (NCI).

Molecules are shown by their SMILES. About 79,000 compounds went through this panel and 15% of them were active in at least one assay; those are over-represented in the sample as a whole. Values without a mark were called inactive. The source made the active and inactive calls. No stated cut-off is given here; in the data, active means growth inhibition above about 70%; inactive means the rest.

Assay [1] can be described thus: NCI Yeast Anticancer Drug Screen. Data for the rad50 strain (AID 155).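 Further: 0% = growth of vehicle-only cultures of the same strain.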 Particulars: S. cerevisiae rad50 strain growth inhibition, stronger effect = higher value. In a few lines:
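Inhibition values express reduced yeast growth in compound-treated cultures relative to vehicle-treated controls.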

A short description of assay [2]: NCI Yeast Anticancer Drug Screen. Data for the mec2-1 strain (AID 157). To be noted: S. cerevisiae mec2-1 strain, stronger effect = higher value. Put shortly: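 Yeast mec2-1 mutant treated with compound. Readout: growth inhibition vs vehicle controls.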
Assay [3] is described as follows: NCI Yeast Anticancer Drug Screen. Data for the sgs1 mgt1 strain (AID 161).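 Further: 0% = growth of cultures given vehicle only.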 To be noted: S. cerevisiae sgs1 mgt1 strain, stronger effect = higher value. Put shortly:
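Inhibition of yeast growth, normalised to vehicle-treated controls, is reported for a strain bearing genetic alterations in DNA damage repair.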

The nature of assay [4]: NCI Yeast Anticancer Drug Screen. Data for the cln2 rad14 strain (AID 165).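 Further: 0% = growth equal to vehicle treated cultures.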 To be noted: S. cerevisiae cln2 rad14 strain, stronger effect = higher value. In a few lines:
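cln2 rad14 yeast strain; compound exposure; growth inhibition read vs vehicle controls.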

Assay [5] can be described thus: NCI Yeast Anticancer Drug Screen. Data for the bub3 strain (AID 167). Particulars: S. cerevisiae bub3 mutant strain, stronger effect = higher value. Put shortly: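 Steps: expose the mutant yeast strain to compound; grow alongside vehicle-treated cultures; measure growth; express inhibition against the vehicle cultures.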
A short description of assay [6]: NCI Yeast Anticancer Drug Screen. Data for the mlh1 rad18 strain (AID 175). To be noted: S. cerevisiae mlh1 rad18 strain growth inhibition, stronger effect = higher value. Put shortly:
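Yeast w/ defined DNA-repair lesions; compound exposure; growth vs vehicle controls → % inhibition.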

The mark [7] stands for this setting: at 5.0 µM (retest, dose inferred, filed as 0.5).
[8] abbreviates: at 50.0 µM (retest, dose inferred, filed as 5.0).

Turning to `C/C(O)=c1\cc(C#N)c(=C(C#N)C#N)nc1C`, the growth inhibition was -4% in assay [1] (setting [7]); -3% in assay [1] (setting [8]); 8.05% in assay [1] (at 50.0 µM); -2% in assay [2] (setting [7]); 1% in assay [2] (setting [8]); -0.15% in assay [2] (at 50.0 µM). For the same compound, the growth inhibition in assay [3] (setting [7]) is 2%; in assay [3] (setting [8]), 5%; in assay [3] (at 50.0 µM), 1.15%; in assay [4] (setting [7]), -1%; in assay [4] (setting [8]) it was -8%; in assay [4] (at 50.0 µM), -3%. The growth inhibition was 3% in assay [5] (setting [7]); 11% in assay [5] (setting [8]); 10.6% in assay [5] (at 50.0 µM); 0% in assay [6] (setting [7]); 3% in assay [6] (setting [8]); 46.4% in assay [6] (at 50.0 µM).
For `CN1CCCC(C(=O)OCC(=O)C2(O)CCC3C4CCC5=CC(=O)CCC5(C)C4C(O)CC32C)C1` (centres undefined), the growth inhibition in assay [1] (setting [7]) is 13%; in assay [1] (setting [8]) it was 11%; in assay [1] (at 50.0 µM), 29.2%; in assay [2] (setting [7]) it was -5%; in assay [2] (setting [8]), 0%; in assay [2] (at 50.0 µM) it was 5%. The growth inhibition was -7% in assay [3] (setting [7]); 5% in assay [3] (setting [8]); -11% in assay [3] (at 50.0 µM); 3% in assay [4] (setting [7]); 8% in assay [4] (setting [8]); 38.4% in assay [4] (at 50.0 µM). Besides, the growth inhibition is -7% in assay [5] (setting [7]); 9% in assay [5] (setting [8]); 12.4% in assay [5] (at 50.0 µM); -3% in assay [6] (setting [7]); 35% in assay [6] (setting [8]); 42.9% in assay [6] (at 50.0 µM).
As to `Cc1ccc(-c2c(C#N)c(S)n(NS(=O)(=O)c3ccccc3)c(=O)c2C#N)cc1`, the growth inhibition in assay [1] (setting [7]) was 28%; in assay [1] (setting [8]), 89% (active); in assay [1] (at 50.0 µM) it was 60.1%; in assay [2] (setting [7]), 12%; in assay [2] (setting [8]), 91% (active); in assay [2] (at 50.0 µM), 80% (active). Further, the growth inhibition in assay [3] (setting [7]) was 32%; in assay [3] (setting [8]), 94% (active); in assay [3] (at 50.0 µM), 83.8% (active); in assay [4] (setting [7]), 47%; in assay [4] (setting [8]), 64%; in assay [4] (at 50.0 µM), 29.4%. The growth inhibition was 53% in assay [5] (setting [7]); 94% (active) in assay [5] (setting [8]); 71.2% (active) in assay [5] (at 50.0 µM); 16% in assay [6] (setting [7]); 66% in assay [6] (setting [8]); 75.6% (active) in assay [6] (at 50.0 µM).
For the compound `O=[N+]([O-])c1cccn2nc(C3OC(CO)C(O)C3O)nc12` (centres undefined), the growth inhibition was 3% in assay [1] (setting [7]); 13% in assay [1] (setting [8]); -11.2% in assay [1] (at 50.0 µM); -3% in assay [2] (setting [7]); -2% in assay [2] (setting [8]); -4.8% in assay [2] (at 50.0 µM). Besides, the growth inhibition is 0% in assay [3] (setting [7]); 7% in assay [3] (setting [8]); -14.7% in assay [3] (at 50.0 µM); 3% in assay [4] (setting [7]); -4% in assay [4] (setting [8]); 34.4% in assay [4] (at 50.0 µM). Besides, the growth inhibition in assay [5] (setting [7]) was 0%; in assay [5] (setting [8]) it was -1%; in assay [5] (at 50.0 µM), -11.4%; in assay [6] (setting [7]) it was -2%; in assay [6] (setting [8]), 3%; in assay [6] (at 50.0 µM) it was -4.65%.
Turning to `CC(/C=C/c1ccco1)=N\NC(=S)NCC(C)C`, the growth inhibition in assay [1] (setting [7]) is 13%; in assay [1] (setting [8]), 80% (active); in assay [1] (at 50.0 µM), 63.5%; in assay [2] (setting [7]), -20%; in assay [2] (setting [8]) it was 53%; in assay [2] (at 50.0 µM), 61.9%. In addition, the growth inhibition in assay [3] (setting [7]) is 38%; in assay [3] (setting [8]) it was 86% (active); in assay [3] (at 50.0 µM), 81.2% (active); in assay [4] (setting [7]) it was 16%; in assay [4] (setting [8]) it was 61%; in assay [4] (at 50.0 µM), 64.4%. For the same compound, the growth inhibition was 30% in assay [5] (setting [7]); 87% (active) in assay [5] (setting [8]); 83.5% (active) in assay [5] (at 50.0 µM); 25% in assay [6] (setting [7]); 88% (active) in assay [6] (setting [8]); 75.5% (active) in assay [6] (at 50.0 µM).
Regarding `Cc1ccc(C(O)CCN2CCOCC2)c(C)c1` (centres undefined), the growth inhibition in assay [1] (setting [7]) was 26%; in assay [1] (setting [8]) it was 69%; in assay [1] (at 50.0 µM), 81.5% (active); in assay [2] (setting [7]), 30%; in assay [2] (setting [8]), 61%; in assay [2] (at 50.0 µM), 45.1%. Moreover, the growth inhibition in assay [3] (setting [7]) was 44%; in assay [3] (setting [8]), 68%; in assay [3] (at 50.0 µM), 78% (active); in assay [4] (setting [7]), 44%; in assay [4] (setting [8]), 71% (active); in assay [4] (at 50.0 µM), 57.2%. In addition, the growth inhibition in assay [5] (setting [7]) was 43%; in assay [5] (setting [8]) it was 82% (active); in assay [5] (at 50.0 µM) it was 70%; in assay [6] (setting [7]), 23%; in assay [6] (setting [8]), 65%; in assay [6] (at 50.0 µM), 69.2%.
With `CC1(C)NC(=O)C(C)(C)NC1=O`, the growth inhibition was 4% in assay [1] (setting [7]); -2% in assay [1] (setting [8]); -12.9% in assay [1] (at 50.0 µM); 1% in assay [2] (setting [7]); 2% in assay [2] (setting [8]); 5.8% in assay [2] (at 50.0 µM). Moreover, the growth inhibition in assay [3] (setting [7]) was 0%; in assay [3] (setting [8]), -1%; in assay [3] (at 50.0 µM), -7.4%; in assay [4] (setting [7]), 2%; in assay [4] (setting [8]), 3%; in assay [4] (at 50.0 µM), -19.9%. The growth inhibition in assay [5] (setting [7]) is 4%; in assay [5] (setting [8]), -2%; in assay [5] (at 50.0 µM) it was 48%; in assay [6] (setting [7]), 3%; in assay [6] (setting [8]) it was 3%; in assay [6] (at 50.0 µM) it was -14.8%.
Regarding `COc1ccc(CN2CCCN(Cc3ccc(OC)cc3OC)C2c2cc(Br)ccc2O)c(OC)c1`, the growth inhibition in assay [1] (setting [7]) was 31%; in assay [1] (setting [8]), 98% (active); in assay [1] (at 50.0 µM) it was 99% (active); in assay [2] (setting [7]), 18%; in assay [2] (setting [8]), 100% (active); in assay [2] (at 50.0 µM), 95.2% (active). Also, the growth inhibition in assay [3] (setting [7]) is 27%; in assay [3] (setting [8]), 99% (active); in assay [3] (at 50.0 µM) it was 99.2% (active); in assay [4] (setting [7]), 12%; in assay [4] (setting [8]), 94% (active); in assay [4] (at 50.0 µM) it was 57.2%. Moreover, the growth inhibition is 15% in assay [5] (setting [7]); 98% (active) in assay [5] (setting [8]); 27.9% in assay [5] (at 50.0 µM); 63% in assay [6] (setting [7]); 99% (active) in assay [6] (setting [8]); 98.7% (active) in assay [6] (at 50.0 µM).
